Screening results as filed in PubChem BioAssay.
PKA-R1A activ = PKA-R1A complex activation | activation, % at 11.4 µM | AID 504707 | 0.083% of 340,000 active | PKA-R1A dissociation, Cy5-IP20 fluorescence polarization; scaled: DMSO 0%, 113 µM cGMP 100%;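 active = percent activation above the mean of all tested compounds plus 3 SD, cut at about 19% in these data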;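 also: higher means more PKAc released from R1A so a rise in polarization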
PAFAH1B3 inh = blocks human PAF acetylhydrolase 1B catalytic subunit 3; recombinant PAFAH1B3, FP-rhodamine probe, fluorescence polarization; Q15102; inhibition, % at 3.39 µM; 0.28% of 340,000 active; AID 492972;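 active = inhibition above the screen-wide average of all tested compounds plus 3 SD, cut at about 25% in these data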
Target sequence (Q15102 whole entry, looked up): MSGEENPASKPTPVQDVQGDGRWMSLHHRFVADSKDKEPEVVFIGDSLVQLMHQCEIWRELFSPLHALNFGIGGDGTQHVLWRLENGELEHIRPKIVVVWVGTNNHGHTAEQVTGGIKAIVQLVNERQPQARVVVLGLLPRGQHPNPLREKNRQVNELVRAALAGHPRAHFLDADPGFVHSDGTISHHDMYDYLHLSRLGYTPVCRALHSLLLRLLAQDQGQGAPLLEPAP
PAFAH2 FP inh = inhibitors of human PAFAH2. Q99487. recombinant PAFAH2, FP-rhodamine activity probe, fluorescence polarization. inhibition, % at 3.39 µM. 0.99% of 340,000 active;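 active = inhibition above the mean over all tested compounds plus 3 SD, cut at about 30% in these data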;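 also: inhibitors block probe labeling of enzyme so polarization drops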
PAFAH1B2 FP inh = PAFAH1B2 (human) inhibition | P68402 | recombinant PAFAH1B2, FP-rhodamine activity probe, fluorescence polarization | inhibition, % at 3.39 µM | 1.2% of 340,000 active | AID 492953;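 active = inhibition above the mean of all tested compounds plus 3 SD, cut at about 24% in these data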
Target sequence (P68402 whole entry, looked up): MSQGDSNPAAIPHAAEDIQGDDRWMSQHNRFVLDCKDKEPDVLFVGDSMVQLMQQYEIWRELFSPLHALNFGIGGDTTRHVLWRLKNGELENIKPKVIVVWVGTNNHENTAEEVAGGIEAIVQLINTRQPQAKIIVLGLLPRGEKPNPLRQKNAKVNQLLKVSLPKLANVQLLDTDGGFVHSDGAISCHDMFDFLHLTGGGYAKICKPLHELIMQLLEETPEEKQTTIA
PKA-R2B act = activators of human PKA-R2B complex | PKA-R2B holoenzyme dissociation, Cy5-IP20 fluorescence polarization; R2B truncated from residue 108, S112A mutant; 0% DMSO only, 100% 113 µM cGMP | activation, % at 11.4 µM | 0.079% of 340,000 active;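 active = activation above a cutoff set at the mean over all compounds plus 3 SD, cut at about 18% in these data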;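 also: higher means more holoenzyme dissociation and a rise in polarization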
pPAFAH inh = inhibitors of human plasma PAF acetylhydrolase (pPAFAH) | Q13093 | recombinant pPAFAH, FP-rhodamine probe fluorescence polarization | inhibition, % at 3.39 µM | 1.5% of 330,000 active | AID 463082;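 active = inhibition above the mean inhibition across the screen plus 3 SD, cut at about 25% in these data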;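 also: inhibitors block binding of the rhodamine activity-based probe so polarization drops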
A number is an active result; n = inactive; x = no result shown. In the library only some 2.6% were active in any assay of this set; here they are far more common.

SMILES | PKA-R1A activ | PAFAH1B3 inh | PAFAH2 FP inh | PAFAH1B2 FP inh | PKA-R2B act | pPAFAH inh
COC(=O)c1cc(S(=O)(=O)NCCc2ccc(Cl)cc2)c[nH]1 | n | n | n | 26 | n | n
COC(=O)[C@H](CC(C)C)NCc1cccc(CN[C@@H](CC(C)C)C(=O)OC)c1 | n | n | n | n | n | n
N#C/C(=C(/O)c1ccccc1F)c1nc2cc(C(F)(F)F)ccc2s1 | n | n | n | 82.2 | n | n
COc1ccc(CC(=O)NCCc2ccc(S(N)(=O)=O)cc2)cc1 | n | n | n | n | n | n
COc1ccccc1CNC(=O)COC(=O)c1ccncc1 | n | n | n | n | n | n
O=C(NNC(=S)Nc1ccc(F)cc1)c1cccc([N+](=O)[O-])c1 | n | n | n | n | n | n
COc1ccc(N2CCN(C(=O)c3ccc(CSc4ccccc4)cc3)CC2)cc1 | n | n | n | 26 | n | n
COc1cccc(-n2c(SCC(=O)NC3CC3)nc3ccccc3c2=O)c1 | n | x | x | x | n | x
Cc1cc(C)n(-c2ccc(NC(=O)C3CCCCN3C(=O)c3ccc(C)s3)cc2)n1 (stereo not drawn) | n | n | n | n | n | n
O=C(N/C=C/c1ccco1)Nc1cccc(Cl)c1 | x | x | x | x | x | 27.2
CCCCCCSc1nnc2[nH]c(=O)cc(N)n12 | n | n | n | 26 | n | n
O=C1C2CCCN2C(=O)N1CCCN1CCN(c2ccc([N+](=O)[O-])cc2)CC1 (stereo not drawn) | n | n | n | n | n | 29.3
C=CC[C@@H](CC(=O)N[C@@H](CO)Cc1ccccc1)C(=O)NC[C@@H](OC(=O)[C@@H](CC=C)CC(=O)OC(C)(C)C)c1ccccc1 | n | n | n | n | n | n
Cc1ccc(C)c(NC(=O)C2CCCN(S(=O)(=O)c3c(C)noc3/C=C/N(C)C)C2)c1 (stereo not drawn) | n | n | n | n | n | n
COc1oc(C(=O)NC2CCCCC2)c(-c2ccc(Cl)cc2)c1S(=O)(=O)c1ccccc1 | n | n | n | 32 | n | x
Cc1nnc(SCC(=O)N2CCN(S(=O)(=O)c3ccc(Cl)cc3)CC2)[nH]c1=O | n | n | n | 30 | n | n
O=C(CN1CCN(Cc2ccc(F)cc2Cl)C1=O)NCCc1ccc(Cl)cc1 | n | n | n | n | n | 34
CC[C@H](C)[C@H]1O[C@]2(CC[C@@H]1C)C[C@@H]1C[C@@H](CC=C(C)[C@@H](O[C@H]3C[C@H](OC)[C@@H](O[C@H]4C[C@H](OC)[C@@H](O)[C@H](C)O4)[C@H](C)O3)[C@@H](C)C=CC=C3CO[C@@H]4[C@H](O)C(C)=C[C@@H](C(=O)O1)[C@]34O)O2 | n | n | n | n | n | n
CCN1CCN(C(=O)C(Cc2ccccc2)NC(=O)c2ccc(Cl)c(S(=O)(=O)N(C)C)c2)CC1 (stereo not drawn) | n | n | n | n | n | n
O=C(O)CCc1ccc(-c2ccc(F)cc2)n1Cc1ccco1 | n | n | n | 29 | n | n
CCOc1ccc(S(=O)(=O)N2CCCCC2)cc1NC(=O)CN1C(=O)NC(C)(c2ccc(C)cc2)C1=O (stereo not drawn) | n | n | n | n | n | 27
O=C1CCN(CCc2ccccc2)CCN1CCSc1ccccc1 | n | n | n | n | n | 31
CC1(C)Nc2ccc(O)cc2-c2c1ssc2=S | n | n | n | n | n | 26
O=C(COC(=O)C12CC3CC(CC(Br)(C3)C1)C2)Nc1c(F)cccc1F | n | n | n | 35 | n | n
CCN(CC(=O)NCc1cccs1)C(=O)CCCOc1ccc(C(C)(C)C)cc1 | n | n | n | 25 | n | n
SMILES | PKA-R1A activ | PAFAH1B3 inh | PAFAH2 FP inh | PAFAH1B2 FP inh | PKA-R2B act | pPAFAH inh
Cc1ccc(CNC(=O)N[C@@H](Cc2ccccc2)C(=O)O)cc1 | n | n | n | 26.3 | n | n
COc1ccc(S(=O)(=O)Nc2cc(Cl)ccc2-n2cncn2)cc1 | n | n | n | n | n | n
C=CCn1c(C)nc2ccccc2c1=O | n | n | n | n | n | n
COc1ccc(C(=O)NNC2CC(=O)N(Cc3ccc(Cl)cc3)C2=O)cc1OC (stereo not drawn) | n | n | n | n | n | 33.0
O=C(CCN1C(=O)/C(=C/c2ccc(Cl)cc2)SC1=S)Nc1cccc(C(=O)O)c1 | n | n | n | n | n | n
Oc1ccc(N=Cc2ccc(OCc3ccccc3)cc2)cc1 | n | 28 | n | n | n | n
Cc1cccc(N2CCN(C(=O)c3ccc4nc(-c5ccco5)c(-c5ccco5)nc4c3)CC2C)c1 (stereo not drawn) | n | n | n | n | n | 26
CS(=O)(=O)N1CCC(C(=O)Nc2ccc(Cl)cc2Cl)CC1 | n | x | x | x | n | x
O=C(O)CCn1cc(C2CC(c3ccccc3)=NN2c2ccccc2)c(-c2ccccc2)n1 (stereo not drawn) | n | n | n | n | n | 27
O=[N+]([O-])c1ccc(O)c(/C=N/NC(=S)Nc2ccc(Cl)cc2Cl)c1 | n | n | 45 | 42 | n | n
NC(=O)c1ccsc1NC(=O)COC(=O)c1ccc([N+](=O)[O-])o1 | n | n | n | n | n | n
COc1ccc(C(=O)OCc2ccc(C)cc2)cc1S(=O)(=O)N1CCOCC1 | n | n | n | n | n | n
O=S(=O)(c1ccc(Cl)cc1)N1CCC2(CC1)CO2 | n | n | n | 27.9 | n | n
Cc1ccc(S(=O)(=O)N(C)C[C@H]2OCc3cn(nn3)CCCC(=O)N([C@H](C)CO)C[C@@H]2C)cc1 | n | x | x | x | n | x
Cc1cccc(NS(=O)(=O)c2ccc(C(=O)N3CC(C)OC(C)C3)cc2)c1C (stereo not drawn) | n | n | n | n | n | 29
Cc1nc2c(S(=O)(=O)c3ccccc3)cnn2c(C)c1C | n | n | n | n | n | n
CC(C)(C)NC(=O)C12CC3CC(CC(Cl)(C3)C1)C2 | n | n | n | n | n | n
O=C(O)C1Nc2ccc(OC(F)(F)F)cc2C2C=CCC12 (stereo not drawn) | x | x | x | x | x | 61.2
O=C(O)c1ccc(N/N=C/c2ccc(-c3ccc(Br)cc3)o2)cc1 | n | n | n | n | n | 26.8
Cc1ccc(NC(=O)c2oc3ccccc3c2COC(C)C)cc1S(=O)(=O)N1CCOCC1 | n | n | n | n | n | n
CCN(CC)S(=O)(=O)c1ccc(OC)c(NC(=O)CCS(=O)(=O)Cc2ccccc2)c1 | n | n | n | n | n | n
CC(N=Cc1cc([N+](=O)[O-])ccc1O)c1ccccc1 (stereo not drawn) | n | n | n | n | n | n
Cc1nn(CC(C)C(=O)N2CCN(S(=O)(=O)c3ccc(Cl)cc3)CC2)c(C)c1C (stereo not drawn) | n | n | n | 26 | n | n
